{"source": "the supplement of paper PMC8728848", "binders": {"B1": {"name": "DC-ASGPR S+GEE (Homo sapiens) (protein)", "chain": "MTRTYENFQYLENKVKVQGFKNGPLPLQSLLQRLRSGPCHLLLSLGLGLLLLVIICVVGFQNSKFQRDLVTLRTDFSNFTSNTVAEIQALTSQGSSLEETIASLKAEVEGFKQERQAVHSEMLLRVQQLVQDLKKLTCQVATINNNGEEASTEGTCCPVNWVEHQDSCYWFSHSGMSWAEAEKYCQLKNAHLVVINSREEQNFVQKYLGSAYTWMGLSDPEGAWKWVDGTDYATGFQNWKPGQPDDWQGHGLGGGEDCAHFHPDGRWNDDVCQRPYHWVCEAGLGQTSQESH"}, "B2": {"name": "OrysaEULS2 (Oryza sativa) (protein)", "chain": "MVYCRANPNYAMTARNGAVVLAPANPKDEYQHWIKDMRWSTSIKDEEGYPAFALVNKATGQAIKHSLGQSHPVRLVPYNPEVMDESVLWTESRDVGNGFRCIRMVNNIYLNFDAFHGDKYHGGVRDGTDIVLWKWCEGDNQRWKIQPYYILEQKLISEEDLNSAVDHHHHHH"}}, "assay_in_all_cases": "glycan array binding signal (z-score within array); higher = stronger binding", "conditions_in_all_cases": "glycan notation: IUPAC condensed, linker removed", "key": {"Man(b1-4)GlcNAc": {"target": "Man(b1-4)GlcNAc", "in_short": "(§1)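 The binding signal is a Z-score computed within each array and averaged over linkers. Arrays of the same protein sequence at different concentrations or buffers were also averaged together. Data originate from 3228 arrays in the Consortium for Functional Glycomics database, kept only where the protein sequence was available.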"}, "[1]": {"target": "Neu5Ac(a2-3)Gal(b1-3)GalNAc(b1-4)[Neu5Ac(a2-3)]Gal(b1-4)Glc", "in_short": "as §1"}, "[2]": {"target": "Neu5Ac(a2-3)Gal(b1-3)GlcNAc(b1-6)GalNAc", "in_short": "as §1"}, "[3]": {"target": "Neu5Ac(a2-3)Gal(b1-4)GlcNAc(b1-2)Man(a1-3)[Neu5Ac(a2-6)Gal(b1-4)GlcNAc(b1-2)Man(a1-6)]Man(b1-4)GlcNAc(b1-4)GlcNAc", "in_short": "as §1"}, "[4]": {"target": "Neu5Ac(a2-3)Gal(b1-4)GlcNAc(b1-3)Gal", "in_short": "as §1"}, "[5]": {"target": "Neu5Ac(a2-3)Gal(b1-4)GlcNAc(b1-6)GalNAc", "in_short": "as §1"}, "[6]": {"target": "Neu5Ac(a2-3)Gal6S(b1-4)GlcNAc", "in_short": "as §1"}, "[7]": {"target": "Neu5Ac(a2-6)Gal(b1-4)GlcNAc(b1-2)Man(a1-6)[Gal(b1-4)GlcNAc(b1-2)Man(a1-3)]Man(b1-4)GlcNAc(b1-4)GlcNAc", "in_short": "as §1"}, "[8]": {"target": "Neu5Ac(a2-6)GalNAc(b1-4)GlcNAc6S", "in_short": "as §1"}, "[9]": {"target": "Neu5Ac(a2-8)Neu5Ac(a2-3)Gal(b1-3)GalNAc(b1-4)[Neu5Ac(a2-8)Neu5Ac(a2-3)]Gal(b1-4)Glc", "in_short": "as §1"}, "[10]": {"target": "Neu5Ac(a2-8)Neu5Ac(a2-8)Neu5Ac(a2-8)Neu5Ac(a2-3)[GalNAc(b1-4)]Gal(b1-4)Glc", "in_short": "as §1"}, "Neu5Gc(a2-3)Gal(b1-4)Glc": {"target": "Neu5Gc(a2-3)Gal(b1-4)Glc", "in_short": "as §1"}, "[11]": {"target": "Fuc(a1-2)Gal(b1-3)GalNAc(b1-3)Gal(a1-4)Gal(b1-4)Glc", "in_short": "as §1"}, "[12]": {"target": "Fuc(a1-2)Gal(b1-3)[Fuc(a1-4)]GlcNAc(b1-2)Man(a1-3)[Fuc(a1-2)Gal(b1-3)[Fuc(a1-4)]GlcNAc(b1-2)Man(a1-6)]Man(b1-4)GlcNAc(b1-4)[Fuc(a1-6)]GlcNAc(b1-4)[Fuc(a1-6)]GlcNAc", "in_short": "as §1"}, "[13]": {"target": "Fuc(a1-2)Gal(b1-4)GlcNAc(b1-3)[Fuc(a1-3)[Gal(b1-4)]GlcNAc(b1-6)]Gal(b1-4)Glc", "in_short": "as §1"}, "[14]": {"target": "Fuc(a1-2)Gal(b1-4)GlcNAc(b1-6)GalNAc", "in_short": "as §1"}, "[15]": {"target": "Fuc(a1-2)Gal(b1-4)[Fuc(a1-3)]GlcNAc", "in_short": "as §1"}, "[16]": {"target": "Fuc(a1-2)Gal(b1-4)[Fuc(a1-3)]GlcNAc(b1-3)Gal(b1-4)[Fuc(a1-3)]GlcNAc(b1-3)Gal(b1-4)[Fuc(a1-3)]GlcNAc", "in_short": "as §1"}, "[17]": {"target": "Fuc(a1-2)[Gal(a1-3)]Gal(b1-3)GalNAc(b1-3)Gal(a1-4)Gal(b1-4)Glc", "in_short": "as §1"}, "[18]": {"target": "Fuc(a1-2)[Gal(a1-3)]Gal(b1-3)GlcNAc(b1-2)Man(a1-3)[Fuc(a1-2)[Gal(a1-3)]Gal(b1-3)GlcNAc(b1-2)Man(a1-6)]Man(b1-4)GlcNAc(b1-4)GlcNAc", "in_short": "as §1"}, "[19]": {"target": "Fuc(a1-2)[GalNAc(a1-3)]Gal(b1-4)Glc", "in_short": "as §1"}, "[20]": {"target": "Fuc(a1-2)[GalNAc(a1-3)]Gal(b1-4)GlcNAc", "in_short": "as §1"}, "[21]": {"target": "Fuc(a1-3)[Gal(b1-4)]GlcNAc(b1-3)Gal(b1-4)[Fuc(a1-3)]GlcNAc", "in_short": "as §1"}, "[22]": {"target": "Fuc(a1-3)[Gal(b1-4)]GlcNAc(b1-4)Gal(b1-4)[Fuc(a1-3)]GlcNAc(b1-4)Gal(b1-4)[Fuc(a1-3)]GlcNAc", "in_short": "as §1"}, "[23]": {"target": "Fuc(a1-3)[Gal(b1-4)]GlcNAc(b1-6)[Gal(b1-3)GlcNAc(b1-3)]Gal(b1-4)Glc", "in_short": "as §1"}, "[24]": {"target": "Fuc(a1-3)[Gal(b1-4)]GlcNAc(b1-6)[Neu5Ac(a2-3)Gal(b1-3)]GalNAc", "in_short": "as §1"}, "[25]": {"target": "Gal(a1-3)Gal(b1-3)GlcNAc(b1-2)Man", "in_short": "as §1"}, "[26]": {"target": "Gal(a1-3)Gal(b1-3)GlcNAc(b1-3)GalNAc", "in_short": "as §1"}, "[27]": {"target": "Gal(a1-3)Gal(b1-4)[Fuc(a1-3)]GlcNAc", "in_short": "as §1"}, "[28]": {"target": "Gal(a1-4)Gal(b1-3)GlcNAc(b1-2)Man(a1-3)[Gal(a1-4)Gal(b1-3)GlcNAc(b1-2)Man(a1-6)]Man(b1-4)GlcNAc(b1-4)GlcNAc", "in_short": "as §1"}, "Gal(b1-2)Gal": {"target": "Gal(b1-2)Gal", "in_short": "as §1"}, "[29]": {"target": "Gal(b1-3)GlcNAc(b1-3)GalNAc", "in_short": "as §1"}, "[30]": {"target": "Gal(b1-3)GlcNAc(b1-6)GalNAc", "in_short": "as §1"}, "[31]": {"target": "Gal(b1-3)[Fuc(a1-4)]GlcNAc", "in_short": "as §1"}, "[32]": {"target": "Gal(b1-3)[Neu5Ac(a2-6)]GlcNAc(b1-6)Gal(b1-4)Glc", "in_short": "as §1"}, "[33]": {"target": "Gal(b1-4)GalNAc(a1-3)[Fuc(a1-2)]Gal(b1-4)GlcNAc", "in_short": "as §1"}, "[34]": {"target": "Gal(b1-4)GlcNAc(b1-2)Man(a1-3)[GlcNAc(b1-2)Man(a1-6)]Man(b1-4)GlcNAc(b1-4)GlcNAc", "in_short": "as §1"}, "[35]": {"target": "Gal(b1-4)GlcNAc(b1-2)Man(a1-6)[Man(a1-3)]Man(b1-4)GlcNAc(b1-4)GlcNAc", "in_short": "as §1"}, "[36]": {"target": "Gal(b1-4)GlcNAc(b1-2)[Gal(b1-4)GlcNAc(b1-6)]Man(a1-6)[Gal(b1-4)GlcNAc(b1-2)Man(a1-3)]Man(b1-4)GlcNAc(b1-4)GlcNAc", "in_short": "as §1"}, "[37]": {"target": "Gal(b1-4)GlcNAc(b1-3)Gal(b1-4)GlcNAc(b1-2)Man(a1-3)[Gal(b1-4)GlcNAc(b1-3)Gal(b1-4)GlcNAc(b1-2)Man(a1-6)]Man(b1-4)GlcNAc(b1-4)[Fuc(a1-6)]GlcNAc", "in_short": "as §1"}, "[38]": {"target": "Gal(b1-4)GlcNAc(b1-3)Gal(b1-4)GlcNAc(b1-6)[Gal(b1-3)]GalNAc", "in_short": "as §1"}, "GalNAc(b1-3)GlcNAc": {"target": "GalNAc(b1-3)GlcNAc", "in_short": "as §1"}}, "note": "Many of the other results were omitted from the sample, so the strongest signals are more common in it than they were.", "data": [{"binder": "B1", "values": [{"measurement": "glycan array binding signal (z-score)", "setting": "Man(b1-4)GlcNAc", "value": -0.339}, {"measurement": "glycan array binding signal (z-score)", "setting": "[1]", "value": -0.329}, {"measurement": "glycan array binding signal (z-score)", "setting": "[2]", "value": 4.84}, {"measurement": "glycan array binding signal (z-score)", "setting": "[3]", "value": -0.297}, {"measurement": "glycan array binding signal (z-score)", "setting": "[4]", "value": -0.325}, {"measurement": "glycan array binding signal (z-score)", "setting": "[5]", "value": 4.38}, {"measurement": "glycan array binding signal (z-score)", "setting": "[6]", "value": -0.32}, {"measurement": "glycan array binding signal (z-score)", "setting": "[7]", "value": -0.355}, {"measurement": "glycan array binding signal (z-score)", "setting": "[8]", "value": 0.608}, {"measurement": "glycan array binding signal (z-score)", "setting": "[9]", "value": -0.342}, {"measurement": "glycan array binding signal (z-score)", "setting": "[10]", "value": 1.61}, {"measurement": "glycan array binding signal (z-score)", "setting": "Neu5Gc(a2-3)Gal(b1-4)Glc", "value": -0.351}]}, {"binder": "B2", "values": [{"measurement": "glycan array binding signal (z-score)", "setting": "[11]", "value": -0.184}, {"measurement": "glycan array binding signal (z-score)", "setting": "[12]", "value": -0.187}, {"measurement": "glycan array binding signal (z-score)", "setting": "[13]", "value": -0.276}, {"measurement": "glycan array binding signal (z-score)", "setting": "[14]", "value": -0.163}, {"measurement": "glycan array binding signal (z-score)", "setting": "[15]", "value": -0.191}, {"measurement": "glycan array binding signal (z-score)", "setting": "[16]", "value": -0.194}, {"measurement": "glycan array binding signal (z-score)", "setting": "[17]", "value": -0.248}, {"measurement": "glycan array binding signal (z-score)", "setting": "[18]", "value": -0.081}, {"measurement": "glycan array binding signal (z-score)", "setting": "[19]", "value": -0.205}, {"measurement": "glycan array binding signal (z-score)", "setting": "[20]", "value": -0.2}, {"measurement": "glycan array binding signal (z-score)", "setting": "[21]", "value": -0.27}, {"measurement": "glycan array binding signal (z-score)", "setting": "[22]", "value": -0.163}, {"measurement": "glycan array binding signal (z-score)", "setting": "[23]", "value": -0.183}, {"measurement": "glycan array binding signal (z-score)", "setting": "[24]", "value": -0.16}, {"measurement": "glycan array binding signal (z-score)", "setting": "[25]", "value": -0.28}, {"measurement": "glycan array binding signal (z-score)", "setting": "[26]", "value": -0.176}, {"measurement": "glycan array binding signal (z-score)", "setting": "[27]", "value": -0.216}, {"measurement": "glycan array binding signal (z-score)", "setting": "[28]", "value": 2.38}, {"measurement": "glycan array binding signal (z-score)", "setting": "Gal(b1-2)Gal", "value": -0.142}, {"measurement": "glycan array binding signal (z-score)", "setting": "[29]", "value": -0.179}, {"measurement": "glycan array binding signal (z-score)", "setting": "[30]", "value": -0.218}, {"measurement": "glycan array binding signal (z-score)", "setting": "[31]", "value": -0.191}, {"measurement": "glycan array binding signal (z-score)", "setting": "[32]", "value": -0.179}, {"measurement": "glycan array binding signal (z-score)", "setting": "[33]", "value": -0.199}, {"measurement": "glycan array binding signal (z-score)", "setting": "[34]", "value": 1.37}, {"measurement": "glycan array binding signal (z-score)", "setting": "[35]", "value": 5.65}, {"measurement": "glycan array binding signal (z-score)", "setting": "[36]", "value": 1.53}, {"measurement": "glycan array binding signal (z-score)", "setting": "[37]", "value": 0.18}, {"measurement": "glycan array binding signal (z-score)", "setting": "[38]", "value": -0.172}, {"measurement": "glycan array binding signal (z-score)", "setting": "GalNAc(b1-3)GlcNAc", "value": -0.242}]}]}
